Source: PubChem BioAssay (several laboratories)
Rows were chosen to be rich in hits. Some 4% of all compounds tested hit in one or more screens of this group.
Arbovirus inh = antivirals against arbovirus infection. arbovirus infection cell-based antiviral screen. 0.37% of 200,000 active. AID 1251. inhibition, % at 10 µM; in the data active = inhibition above about 30%
ROMK mod = human ROMK K+ channel modulation, primary screen; P48048; Tet-inducible ROMK, thallium flux fluorescence; actives lie on both sides; B-score at 10 µM; 2% of 130,000 active; AID 1918;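 active = signal ratio slope over the read window, or its plate-corrected B-score, at least 3 SD from the plate mean, either direction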;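 also: B-score of the F/F0 ratio slope over 7 to 12 s after thallium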
HSV replic up = increases HSV replication in cells; HSV replication augmentation in cells, fold increase; 0.005% of 220,000 active; maximum fold increase; in the data active = maximum fold increase above about 1.5; tested in PC3 cells
KCC2 mod = modulators of human KCC2 chloride dependent transport. Q9H2X9. KCC2 cells, thallium flux FluoZin-2 fluorescence. B-score of Tl+ flux slope (higher = more flux/activation; lower = inhibition) at 10 µM. 2.2% of 190,000 active. AID 1456;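 active = thallium flux slope and its plate-corrected score both differing from the plate sample mean at a set confidence after two filtering rounds, in either direction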;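 also: slope of fluorescence scaled to starting intensity during 10 to 20 s after thallium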
Target sequence (Q9H2X9 whole entry, looked up): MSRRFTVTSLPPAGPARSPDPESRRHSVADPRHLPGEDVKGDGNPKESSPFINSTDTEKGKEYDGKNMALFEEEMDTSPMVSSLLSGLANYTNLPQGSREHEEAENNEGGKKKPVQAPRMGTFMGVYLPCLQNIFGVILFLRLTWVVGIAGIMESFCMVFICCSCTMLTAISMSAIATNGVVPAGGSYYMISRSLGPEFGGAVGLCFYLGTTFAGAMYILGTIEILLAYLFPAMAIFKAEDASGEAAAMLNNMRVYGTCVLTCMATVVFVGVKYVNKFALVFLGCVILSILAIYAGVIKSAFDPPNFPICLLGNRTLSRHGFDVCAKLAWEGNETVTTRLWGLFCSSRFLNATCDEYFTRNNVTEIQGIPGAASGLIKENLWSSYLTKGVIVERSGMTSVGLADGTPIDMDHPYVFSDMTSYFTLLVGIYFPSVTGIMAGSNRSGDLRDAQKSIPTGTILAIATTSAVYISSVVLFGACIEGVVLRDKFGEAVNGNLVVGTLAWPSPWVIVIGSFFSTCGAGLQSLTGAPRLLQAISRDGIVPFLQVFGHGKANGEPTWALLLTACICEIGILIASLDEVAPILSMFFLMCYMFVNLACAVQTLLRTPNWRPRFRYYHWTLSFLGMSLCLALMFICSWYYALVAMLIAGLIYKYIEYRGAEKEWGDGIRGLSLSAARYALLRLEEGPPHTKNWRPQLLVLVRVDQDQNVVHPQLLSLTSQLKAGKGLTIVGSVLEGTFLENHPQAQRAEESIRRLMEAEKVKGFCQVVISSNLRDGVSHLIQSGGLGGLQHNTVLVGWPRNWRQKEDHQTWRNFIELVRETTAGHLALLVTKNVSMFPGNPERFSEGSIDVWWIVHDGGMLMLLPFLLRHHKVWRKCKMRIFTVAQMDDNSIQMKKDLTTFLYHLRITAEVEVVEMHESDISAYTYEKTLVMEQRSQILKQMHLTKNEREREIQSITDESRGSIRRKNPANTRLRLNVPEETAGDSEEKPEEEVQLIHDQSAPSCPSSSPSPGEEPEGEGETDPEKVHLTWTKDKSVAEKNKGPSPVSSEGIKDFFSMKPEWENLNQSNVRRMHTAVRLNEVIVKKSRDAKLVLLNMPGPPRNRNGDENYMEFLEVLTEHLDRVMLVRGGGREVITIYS
Measles CPE = protection of cells from measles virus | Measles virus-infected cells, CPE protection, absorbance | protection (pct of control), % at 4 µM | 1.5% of 140,000 active; in the data active = protection mostly above about 24%, no sharp cut-off; inactive = mostly below about 26%
Numbers stand for hits; - = inactive; ? = inconclusive; . = no result shown.

SMILES	Arbovirus inh	ROMK mod	HSV replic up	KCC2 mod	Measles CPE
C#CCSc1nnc(C)c(C)n1	.	.	-	.	.
CCN1C(=O)/C(=C/N(C(C)=O)c2ccccc2)N(c2ccccc2)C1=S	-	-3.8	-	.	-
O=C(Nc1nc2ccccc2s1)c1ccc(OCC2CCCO2)cc1 (centres undefined)	30.8	-	-	-	-
CC1CCCCN1C(=O)COc1ccc(F)cc1 (centres undefined)	-	-	-	-	.
CC(=O)Nc1ccc(-c2csc(NC(=O)c3ccc(C)o3)n2)cc1	39	-	-	-	-
COc1ccccc1-c1cc(C(=O)N2CCc3ccccc3C2)c2ccccc2n1	41.7	.	.	-	.
CCN(CC)C(=O)NC1CCCCCCC1	-	-	-	-	.
COc1ccc(CC(=O)Nc2nc(-c3cccnc3)cs2)cc1	-	.	-	-	35
c1ccc(COc2ccc(OCCCn3cncn3)cc2)cc1	-	-	-	.	30
COc1ccc(C2C(C(=O)c3ccccc3)=C(C)Nc3nc4ccccc4n32)cc1OC (centres undefined)	-	-	.	-	-
C=CCNc1cccc(Br)c1	.	.	-	.	.
CCNS(=O)(=O)c1ccc(NC(=O)c2cc(C(F)(F)F)nn2C)cc1	-	.	-	-	101
O=Nc1c(-c2ccccc2)cc2ccccn12	-	-	-	.	.
O=C(NCc1ccco1)c1cc(-c2ccco2)on1	-	-	-	.	85.2
CC12CS(=O)(=O)CC1SC(=S)N2Cc1ccccc1 (centres undefined)	-	-	-	-	.
Cc1ccc2c(c1)nnn2C1CCN(S(=O)(=O)c2ccc3ccccc3c2)CC1	-	.	-	-	-
CCOC(=O)c1c(CNCCN(CC)CC)n(C)c2cc(Br)c(OC)cc12	-	-	-	-3.01	-
O=c1c2cc(Cl)ccc2nc(-c2ccc([N+](=O)[O-])cc2)n1O	-	3.51	-	49.2	.
COc1cccc(OC)c1C(=O)NC(C)C12CC3CC(CC(C3)C1)C2 (centres undefined)	43	-	-	.	-
N=c1n(CCN2CCCC2)c2ccccc2n1CC(O)c1ccco1 (centres undefined)	-	.	-	.	-
CC(=O)Nc1ccc(C(=O)Nc2nc(-c3ccccn3)cs2)cc1	34	-	-	-	.
Cc1ccc(-c2nnn(CC(=O)N3CCCCC3)n2)o1	-	-	-	-	.
S=C(N/N=C/c1ccccc1)N1CCOCC1	-	.	-	16.3	-
CCn1cc(/C=N\NC(=O)c2ccc(F)cc2)cn1	-	-	-	-	28.7
CCOC(=O)C1(S(=O)(=O)c2ccc(Cl)cc2)CCN(Cc2ccc(C)cc2)CC1	-	.	-	-	-
SMILES	Arbovirus inh	ROMK mod	HSV replic up	KCC2 mod	Measles CPE
Cc1ccccc1S(=O)(=O)Cc1ccc(C(=O)NCc2ccc(F)cc2)o1	-	-	-	-	.
COc1cccc(F)c1C(C[N+](=O)[O-])c1c(N)n(C)c(=O)n(C)c1=O (centres undefined)	.	-	-	-	.
CCOc1ccc(-c2csc(NNC3=NCCCCC3)n2)cc1	-	-	-	-	.
Nn1c(Cc2cccc3ccccc23)n[nH]c1=S	-	.	-	-	.
O=c1c2ccccc2nc(/C=C/c2c[nH]c3ccccc23)n1-c1ccc([N+](=O)[O-])cc1	-	-	-	-	32.1
COC(=O)c1ccc(OS(=O)(=O)N(C)C)cc1	-	-	-	-	.
O=C(CC(=O)c1ccccc1O)c1ccc(F)cc1	-	-	-	24.4	-
CCC1=NN(C(=O)c2cccc(Br)c2)C(O)(c2ccc(Br)cc2)C1 (centres undefined)	-	.	-	6.5	-
CCS(=O)(=O)c1ccc(O)c(NC(=O)CC2(CC(=O)O)CCCC2)c1	.	-	-	-	.
O=Cc1ccc(-c2ccc([N+](=O)[O-])cc2Cl)o1	-	-	-	-	.
O=c1oc(-c2cccs2)nc2ccc(Br)cc12	46	.	-	-	-
Cc1cccc(-n2nc3c(c2NC(=O)c2ccco2)CSC3)c1C	-	.	-	.	28
CCOC(=O)C1=NNC2C(=O)N(Cc3ccccc3)C(=O)C12 (centres undefined)	.	-	-	-	.
CC(C)c1ccc(/C=C2\Oc3c(ccc(O)c3CN3CCN(C)CC3)C2=O)cc1	-	-6.6	?	-	.
COC(=O)c1ccc(Nc2cc(C)nc(-c3ccccc3O)n2)cc1	-	-	-	6.2	-
Cc1cccc(C(=O)N2CCC(Cc3ccccc3)CC2)c1[N+](=O)[O-]	-	-	-	-4.21	-
CCOC(=O)c1sc2nc3c(SCC(=O)O)cc(C(=O)c4ccccc4O)cn3c(=O)c2c1C	-	-	-	-	.
CC(C)(C)C(=O)/C(=C/c1ccncc1)n1cncn1	-	-	-	-	.
CCOC(=O)c1c(NC(=O)c2cc(C)on2)c2cc([N+](=O)[O-])ccc2n1C	.	.	-	-	.
COc1ccccc1/C=C/C(=O)c1c2c(c(C)[nH]c1=O)CCCC2	-	-	-	-	-
CC(=O)c1c(N2CCCC2)[nH]c(-c2ccccc2)nc1=S	-	4.8	-	33	-
O=C(Sc1cccc2cccnc12)c1ccc(F)cc1	-	8.73	-	64	.
C/C(Cn1nnc([N+](=O)[O-])n1)=N\NC(=O)c1ccccc1Cl	-	-	-	-	49.8
Cc1cc(/C(N)=N/OC(=O)c2cccc(Cl)c2)no1	.	.	-	-	.
Cc1cc(C)nc(SCC(=O)N/N=C/c2cccc([N+](=O)[O-])c2)n1	-	.	-	-	49
SMILES	Arbovirus inh	ROMK mod	HSV replic up	KCC2 mod	Measles CPE
CCCCC(CC)CNC(=O)CN(C)S(=O)(=O)c1cccc2nsnc12 (centres undefined)	-	-	-	.	38
O/N=C\c1ccc(-c2ccccc2)o1	-	-	-	-	31
CCOC(=O)c1c(C)c(C)n(Cc2cccc(OC)c2OC)c1C	-	-	-	-	-
Cc1cccc(-n2ccnc2SCC(=O)Nc2cc(C)on2)c1	-	.	-	-	30
CC(C)N(C(=O)Cn1c(-c2ccccc2Cl)nc2ccccc21)c1ccccc1	-	-	-	-	34.0
Cc1cc(C(=O)Nc2ccc(S(=O)(=O)N3CCCC3)cc2)cs1	-	.	-	-	52.9
CCOC(=O)c1ccc(NC(=O)N2CCN(Cc3cccc(F)c3)CC2)cc1	-	.	-	-3	-
Cc1cccc(-c2nnc(N)s2)c1	-	.	-	-	36
O=C(NN1CCOCC1)c1cc(-c2cccc(Cl)c2)nc2ccccc12	-	-	-	.	43
CCCCC(CC)CNC(=O)CCS(=O)(=O)c1cccc2nsnc12 (centres undefined)	-	.	-	-	-
Cc1ccc2oc(=O)cc(CN3CCOCC3)c2c1	-	-	-	-	-
CC1(c2nnc(Cc3ccccc3)o2)CC(c2cccnc2)=NO1 (centres undefined)	.	.	-	.	.
Oc1ccc(/C=N/NC(=S)NC2CC3CCC2C3)cc1 (centres undefined)	.	.	-	-	.
Cc1cc(N2C(=O)C3C4CC(C(Br)C4Br)C3C2=O)no1 (centres undefined)	-	-	-	.	31.6
O=C(O)CSc1cc(C(=O)c2ccccc2O)cn2c(=O)c3c(-c4ccccc4)csc3nc12	70	-	-	-	.
O=c1cc(-c2c(F)c(F)c(F)c(F)c2F)oc2ccccc12	-	.	-	-	-
COc1cccc(C(=O)NC(=S)Nc2ccc([N+](=O)[O-])cc2C)c1	-	.	-	6.61	-
